{
  "source": "PubChem BioAssay (NCATS)",
  "key": {"[1]": {"test": "Primary qHTS for small molecule stabilizers of the endoplasmic reticulum resident proteome: Secreted ER Calcium Modulated Protein (SERCaMP) assay (AID 1508630)", "summary_of_the_method": "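The SH-SY5Y reporter protocol was run at 3 concentrations up to 38.3 uM (primary) or 11 concentrations (follow-up): 16 h compound, 100 nM thapsigargin for 4 h, then extracellular luciferase luminescence.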"}, "[2]": {"test": "A High-Content qHTS Against Drug Library for the Identification of Small Molecules that Inhibit DYT1 Early Onset Primary Dystonia-Associated Cell Pathology (AID 1645839; calls by dose curve; further: series mostly up to about 46 µM)", "summary_of_the_method": "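Induced EGFP-delE TorsinA cells are imaged after 48 h of compound treatment. Punctate fusion-protein distribution gives the %pathology value, while nuclei counts flag toxicity. Wild-type EGFP-hTOR1A cells define the normal pattern.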"}, "[3]": {"biological_target": "Cytochrome P450 2D6 (Homo sapiens) (UniProt P10635)", "sequence (P10635 whole entry, looked up)": "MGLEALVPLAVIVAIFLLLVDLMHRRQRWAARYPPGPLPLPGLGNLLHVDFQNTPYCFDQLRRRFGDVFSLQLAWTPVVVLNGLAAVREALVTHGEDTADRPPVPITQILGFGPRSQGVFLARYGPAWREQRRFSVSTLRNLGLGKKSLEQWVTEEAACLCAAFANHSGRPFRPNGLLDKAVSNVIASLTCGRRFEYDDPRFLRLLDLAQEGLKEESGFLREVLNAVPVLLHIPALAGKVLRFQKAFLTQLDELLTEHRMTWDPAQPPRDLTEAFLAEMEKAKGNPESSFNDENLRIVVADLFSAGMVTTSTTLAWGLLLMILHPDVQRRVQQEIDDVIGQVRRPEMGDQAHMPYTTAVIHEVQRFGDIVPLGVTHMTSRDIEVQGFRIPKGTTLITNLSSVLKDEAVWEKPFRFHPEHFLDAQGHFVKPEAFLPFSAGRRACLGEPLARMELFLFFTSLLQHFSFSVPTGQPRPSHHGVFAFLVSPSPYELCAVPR", "test": "Cytochrome P450 family 2 subfamily D member 6 (CYP2D6) small molecule antagonists: luciferase biochemical (cell-free) qHTS assay (AID 1645840; active means well fitted curve in the direction sought with a large enough effect in the repeat runs; an effect the other way counts as inactive or inconclusive; further: series mostly up to about 57 µM; nearly all actives have a fitted effect of over 55% in size)", "summary_of_the_method": "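P450-Glo CYP2D6 system: proluciferin substrate converted by enzyme to luciferin, read by luminescence proportional to activity. Enzyme-substrate mix with compound 10 min at room temperature, then NADPH regeneration 1 h before detection reagent.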"}, "[4]": {"biological_target": "Cytochrome P450 2C9 (Homo sapiens) (UniProt P11712)", "sequence (P11712 whole entry, looked up)": "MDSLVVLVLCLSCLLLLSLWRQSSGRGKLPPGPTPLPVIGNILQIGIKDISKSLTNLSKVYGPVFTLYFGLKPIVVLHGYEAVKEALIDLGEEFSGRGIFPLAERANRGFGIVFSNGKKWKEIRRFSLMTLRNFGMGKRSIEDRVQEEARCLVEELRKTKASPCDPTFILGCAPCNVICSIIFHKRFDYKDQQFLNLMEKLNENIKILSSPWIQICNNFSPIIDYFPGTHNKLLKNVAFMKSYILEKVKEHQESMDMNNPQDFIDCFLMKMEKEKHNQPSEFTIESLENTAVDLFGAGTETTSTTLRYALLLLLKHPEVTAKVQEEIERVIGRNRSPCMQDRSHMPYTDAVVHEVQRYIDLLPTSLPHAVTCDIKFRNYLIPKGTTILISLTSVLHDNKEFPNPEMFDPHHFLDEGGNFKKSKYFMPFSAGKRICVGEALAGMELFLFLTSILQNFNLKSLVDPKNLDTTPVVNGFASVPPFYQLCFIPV", "test": "Cytochrome P450 family 2 subfamily C member 9 (CYP2C9) small molecule antagonists: luciferase biochemical (cell-free) qHTS assay (AID 1645842; active means well fitted curve in the direction sought with a large enough effect in the repeat runs; an effect the other way counts as inactive or inconclusive; further: nearly all actives have a fitted effect of over 55% in size; further: potency means the concentration at half of the fitted maximal effect)", "summary_of_the_method": "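P450-Glo CYP2C9 system: proluciferin substrate with enzyme in mix containing 0.4% BSA, 10 min at room temperature, then NADPH regeneration solution added and incubated 1 h at 37C. Detection reagent stopped reaction; luminescence read after 20 min as RLU.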"}, "[5]": {"biological_target": "Calcium and integrin-binding protein 1 (Homo sapiens) (UniProt Q99828)", "sequence (Q99828 whole entry, looked up)": "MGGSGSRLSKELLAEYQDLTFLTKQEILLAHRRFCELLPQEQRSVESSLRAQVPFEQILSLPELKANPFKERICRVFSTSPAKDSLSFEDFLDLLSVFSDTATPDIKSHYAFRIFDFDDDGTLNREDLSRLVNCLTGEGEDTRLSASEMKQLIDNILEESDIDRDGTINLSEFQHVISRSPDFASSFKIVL", "test": "Primary qHTS for Identification of Calcium Integrin Binding Protein 1 (CIB1) Competitor (AID 1508620);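 further: GST tagged CIB1 binding a fluorescein labelled alphaIIb integrin peptide tracer; top concentration of the series differs between compounds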", "summary_of_the_method": "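Fluorescence polarization competition: CIB1-GST (1 uM final) preincubated with compound 15 min at room temperature, then FITC-labeled alphaIIb peptide (100 nM final) added for another 15 min. Polarization read at Ex 480/Em 540.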"}, "Papain (Carica papaya)": {"biological_target": "Papain (Carica papaya) (UniProt P00784)", "sequence (P00784 whole entry, looked up)": "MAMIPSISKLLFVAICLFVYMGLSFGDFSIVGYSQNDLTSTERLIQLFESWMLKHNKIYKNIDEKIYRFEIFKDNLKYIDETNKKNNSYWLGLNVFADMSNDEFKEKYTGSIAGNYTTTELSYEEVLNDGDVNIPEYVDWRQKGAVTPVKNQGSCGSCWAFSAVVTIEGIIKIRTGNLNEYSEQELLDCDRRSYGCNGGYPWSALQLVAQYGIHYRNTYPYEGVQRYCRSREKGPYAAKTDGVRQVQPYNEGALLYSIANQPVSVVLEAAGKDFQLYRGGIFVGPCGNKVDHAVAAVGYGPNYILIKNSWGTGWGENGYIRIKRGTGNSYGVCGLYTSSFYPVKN", "test": "Primary qHTS assay for inhibitors of the protease papain (AID 1645873);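 further: papain turnover of Z-FR-AMC read as the AMC fluorescence gain over 10 min; series mostly up to about 50 µM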"}, "[6]": {"test": "Counterscreen qHTS for small molecule stabilizers of the endoplasmic reticulum resident proteome: GLuc-NoTag assay (AID 1508627); further: potency means the concentration at half of the fitted maximal effect", "summary_of_the_method": "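Secreted GLuc lacking the SERCaMP modification is measured in SH-SY5Y cells exposed to compound for 19 h and then to thapsigargin (100 nM, 4 h) to deplete ER calcium; hits retested at 11 concentrations, up to 76.6 uM.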"}, "[7]": {"test": "Confirmatory qHTS for small molecule stabilizers of the endoplasmic reticulum resident proteome: Secreted ER Calcium Modulated Protein (SERCaMP) assay (AID 1508628); further: potency means the concentration at half of the fitted maximal effect; nearly all actives have a fitted effect of over 40% in size", "summary_of_the_method": "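Reporter secretion upon ER calcium depletion (100 nM thapsigargin, 4 h, 37C) is measured as medium luminescence with coelenterazine, after 16 h compound pretreatment of SH-SY5Y-GLuc-SERCaMP cells; primary at three concentrations up to 38.3 uM, follow-up at 11 (up to 76.6 uM).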"}, "[8]": {"test": "Cell Viability qHTS for small molecule stabilizers of the endoplasmic reticulum resident proteome (AID 1508629);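 further: human SH-SY5Y neuroblastoma cells carrying the GLuc-SERCaMP reporter; compound exposure about 46 h in total before the viability read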", "conditions": "cell viability counter-screen, 100 nM thapsigargin for final 4 h"}},
  "note": "Where “and” joins values, the source holds several entries; their conditions need not be identical. Equal values may be shown once. Results filed as inconclusive are left out. A call without a number means that no potency is given here. Some compounds were tested as several samples or in several runs, with calls that do not always agree. Calls of active or inactive are those of the source. Unless noted, the call rests on the fitted dose curve; in most records, active means well fitted curve in the direction sought with a large enough effect; inconclusive means small, poorly fitted or top-dose-only effect, or another doubt; inactive means no such curve, though single readings can be large; an effect the other way counts as inactive or inconclusive.",
  "data": [
    {"smiles": "CCCc1cc(=O)[nH]c(=S)[nH]1", "values": [
      {"measurement": "Potency", "setting": "[1]", "result": "inactive"},
      {"measurement": "Potency", "setting": "[2]", "result": "inactive"},
      {"measurement": "Potency", "setting": "[3]", "result": "inactive"},
      {"measurement": "Potency", "setting": "[4]", "result": "inactive"}
    ]},
    {"smiles": "NCCCCNCCCN", "values": [
      {"measurement": "Potency", "setting": "[5]", "result": "inactive"},
      {"measurement": "Potency", "setting": "[1]", "result": "inactive"},
      {"measurement": "Potency", "setting": "Papain (Carica papaya)", "result": "inactive"}
    ]},
    {"smiles": "CC(C)c1ccc2c(c1)c(SC(C)(C)C)c(CC(C)(C)C(=O)O)n2Cc1ccc(Cl)cc1", "values": [
      {"measurement": "Potency", "setting": "[5]", "result": "inactive"},
      {"measurement": "Potency", "setting": "[1]", "result": "inactive"},
      {"measurement": "Potency", "setting": "Papain (Carica papaya)", "result": "inactive"}
    ]},
    {"smiles": "Cc1ccc(NC(=O)c2ccc(CN3CCN(C)CC3)cc2)cc1Nc1nccc(-c2cccnc2)n1", "values": [
      {"measurement": "Potency", "setting": "[1]", "result": "inactive"},
      {"measurement": "Potency", "setting": "[3]", "result": "inactive"},
      {"measurement": "Potency", "setting": "[4]", "result": "inactive and 23.9 µM (active)"}
    ]},
    {"smiles": "Clc1ccc2c(N3CCN(CCCN4CCN(c5ccnc6cc(Cl)ccc56)CC4)CC3)ccnc2c1", "values": [
      {"measurement": "Potency", "setting": "[5]", "result": "inactive"},
      {"measurement": "Potency", "setting": "[1]", "result": "inactive"},
      {"measurement": "Potency", "setting": "Papain (Carica papaya)", "result": "inactive"}
    ]},
    {"smiles": "C[C@H](Cc1ccc(O)c(O)c1)[C@@H](C)Cc1ccc(O)c(O)c1", "values": [
      {"measurement": "Potency", "setting": "[6]", "result": "35.5 µM (active)"},
      {"measurement": "Potency", "setting": "[7]", "result": "7.94 µM (active)"},
      {"measurement": "max response", "setting": "[8]", "result": "-16.2% (inactive)"},
      {"measurement": "Potency", "setting": "[1]", "result": "inactive"},
      {"measurement": "Potency", "setting": "Papain (Carica papaya)", "result": "inactive"}
    ]},
    {"smiles": "O=C(NCC1CCCCN1)c1cc(OCC(F)(F)F)ccc1OCC(F)(F)F", "note": "(stereo not given)", "values": [
      {"measurement": "Potency", "setting": "[5]", "result": "inactive"},
      {"measurement": "Potency", "setting": "[2]", "result": "inactive"},
      {"measurement": "Potency", "setting": "[4]", "result": "inactive"}
    ]},
    {"smiles": "CCC(C)(Oc1ccc(C2(c3ccc(OC(C)(CC)C(=O)O)cc3)CCCCC2)cc1)C(=O)O", "note": "(stereo not given)", "values": [
      {"measurement": "Potency", "setting": "[5]", "result": "inactive"},
      {"measurement": "Potency", "setting": "[2]", "result": "inactive"},
      {"measurement": "Potency", "setting": "[3]", "result": "inactive"},
      {"measurement": "Potency", "setting": "[4]", "result": "inactive"}
    ]},
    {"smiles": "CC(=O)N1CCN(c2ccc(OC[C@H]3CO[C@](Cn4ccnc4)(c4ccc(Cl)cc4Cl)O3)cc2)CC1", "values": [
      {"measurement": "Potency", "setting": "[5]", "result": "inactive"},
      {"measurement": "Potency", "setting": "[1]", "result": "inactive"},
      {"measurement": "Potency", "setting": "Papain (Carica papaya)", "result": "inactive"}
    ]},
    {"smiles": "CN(C)c1ccc2nc3ccc(=[N+](C)C)cc-3sc2c1", "values": [
      {"measurement": "Potency", "setting": "[1]", "result": "inactive"}
    ]},
    {"smiles": "C[C@]12CCC(=O)C=C1CC[C@@H]1[C@H]2[C@@H](O)C[C@@]2(C)[C@H]1CC[C@]2(O)C(=O)CO", "values": [
      {"measurement": "Potency", "setting": "[1]", "result": "inactive"}
    ]},
    {"smiles": "COc1c(O)cc2c(c1O)[C@@H]1O[C@H](CO)[C@@H](O)[C@H](O)[C@H]1OC2=O", "values": [
      {"measurement": "Potency", "setting": "[5]", "result": "inactive"},
      {"measurement": "Potency", "setting": "[3]", "result": "inactive"},
      {"measurement": "Potency", "setting": "[4]", "result": "inactive"}
    ]},
    {"smiles": "O=c1oc2cc(O)ccc2s1", "values": [
      {"measurement": "Potency", "setting": "[5]", "result": "inactive"},
      {"measurement": "Potency", "setting": "[1]", "result": "inactive"},
      {"measurement": "Potency", "setting": "[3]", "result": "inactive"},
      {"measurement": "Potency", "setting": "[4]", "result": "inactive"}
    ]},
    {"smiles": "CC(=O)Nc1ccc(O)cc1", "values": [
      {"measurement": "Potency", "setting": "[1]", "result": "inactive"},
      {"measurement": "Potency", "setting": "[2]", "result": "inactive"},
      {"measurement": "Potency", "setting": "[3]", "result": "inactive"},
      {"measurement": "Potency", "setting": "[4]", "result": "inactive"}
    ]},
    {"smiles": "Oc1ccc(-c2nc(-c3ccc(F)cc3)c(-c3ccncc3)[nH]2)cc1", "values": [
      {"measurement": "Potency", "setting": "[5]", "result": "inactive"},
      {"measurement": "Potency", "setting": "[1]", "result": "inactive"},
      {"measurement": "Potency", "setting": "Papain (Carica papaya)", "result": "inactive"}
    ]},
    {"smiles": "O=C(CCc1ccc(O)cc1)c1c(O)cc(O)cc1O", "values": [
      {"measurement": "Potency", "setting": "[5]", "result": "inactive"},
      {"measurement": "Potency", "setting": "[1]", "result": "inactive"},
      {"measurement": "Potency", "setting": "Papain (Carica papaya)", "result": "inactive"}
    ]}
  ]
}
